From ChEMBL document CHEMBL3433997, “St. Jude Leishmania screening dataset” (2016)

Key:
Assay type in all cases: functional
[1] = target: Solute carrier family 2, facilitated glucose transporter member 1 (Homo sapiens) (UniProt P11166); assay: ST_JUDE_LEISH: Cytotoxicity at 2uM final concentration against transgenic Leishmania Mexicana promastigotes LmGLUT1 that are glucose transport deficient and complemented with the human glucose transporter GLUT1. Activity is measured by DNA content using SYBR green in vitro
[2] = target: Hexose transporter 1 (Plasmodium falciparum) (UniProt O97467); assay: ST_JUDE_LEISH: Cytotoxicity at 2uM final concentration against transgenic Leishmania Mexicana promastigotes LmPfHT that are glucose transport deficient and complemented with the Plasmodium falciparum hexose transporter. Activity is measured by DNA content using SYBR green in vitro
[3] = target: Glucose transporter (Leishmania mexicana) (UniProt O61059); assay: ST_JUDE_LEISH: Cytotoxicity at 2uM final concentration against transgenic Leishmania Mexicana promastigotes LmGT2 that are glucose transport deficient and complemented with the L. Mexicana glucose transporter 2. Activity is measured by DNA content using SYBR green in vitro

Sequence of Solute carrier family 2, facilitated glucose transporter member 1 (Homo sapiens) (P11166 whole entry): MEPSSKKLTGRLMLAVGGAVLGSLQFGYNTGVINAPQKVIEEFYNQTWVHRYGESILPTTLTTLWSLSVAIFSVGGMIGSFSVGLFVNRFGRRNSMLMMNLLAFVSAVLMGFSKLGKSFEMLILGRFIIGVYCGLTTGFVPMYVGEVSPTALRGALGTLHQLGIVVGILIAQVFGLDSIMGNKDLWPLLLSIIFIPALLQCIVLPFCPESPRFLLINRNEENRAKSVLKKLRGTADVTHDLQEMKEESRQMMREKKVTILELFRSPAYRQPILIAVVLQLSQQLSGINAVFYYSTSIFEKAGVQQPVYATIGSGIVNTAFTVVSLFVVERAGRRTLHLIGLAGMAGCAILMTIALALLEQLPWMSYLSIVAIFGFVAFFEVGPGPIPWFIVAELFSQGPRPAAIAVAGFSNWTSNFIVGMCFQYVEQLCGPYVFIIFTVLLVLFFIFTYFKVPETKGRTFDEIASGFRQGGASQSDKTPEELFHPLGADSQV

SMILES | inhibition [1] [%] | inhibition [2] [%] | inhibition [3] [%]
CCc1ccc(CNCC(CCNc2cc(=O)c3ccccc3[nH]2)NCc2cc(Br)cc(Br)c2)o1 (centres undefined) | -1.12 | 1.71 | -0.33
Oc1ccccc1CN1CCCC(COC(c2ccc(F)cc2)c2ccc(F)cc2)C1 (centres undefined) | 3.68 | 3.28 | 0.55
CCCNCc1ccc(-c2ccc(CN(Cc3cnc(C)cn3)C(=O)c3nn(-c4ccccc4)nc3C)cc2)nc1 | 2.69 | 0.9 | -6.47
FC(F)(F)c1ccc2[nH]ccc(=NN=CC=Cc3ccccc3)c2c1 | 0.22 | 0.25 | 4.34
Cc1cccc2nc(-c3cccc(-c4cccc(NC(=O)Cc5ccc[n+]([O-])c5)c4)c3)[nH]c12 | 1.71 | 1.78 | 0.81
CCc1cn2c3c(cc(C(=O)N[C@@H](Cc4ccccc4)[C@H](O)CNCc4ccccc4)cc13)N(C)S(=O)(=O)CC2 | -0.83 | -0.74 | 0.13
CCc1cn2c3c(cc(C(=O)N[C@@H](Cc4ccccc4)[C@H](O)CNCc4ccc(C)cc4)cc13)N(C)S(=O)(=O)CC2 | -0.24 | 1.57 | 0.38
CC(C)(CNCCOc1ccc(Cl)cc1)c1nc(-c2ccnc(N)n2)c(-c2ccc(Cl)c(O)c2)[nH]1 | 2 | 1.8 | 0.27
COc1ccc2nccc([C@@H](O)CN3CCC(NC(=O)/C=C/c4ccc5cc(C)[nH]c5c4)CC3)c2c1 | 3.96 | 3.03 | 1.91
CCCCCCN(CCCCCC)CC(O)c1cc(-c2ccc(Cl)cc2)nc2c(C)cc(C)cc12 (centres undefined) | 8.61 | 6.85 | 8.75
Cc1cc(F)ccc1Nc1nc(N(C)c2ccccc2)c2cc(OCCN(C)C)ccc2n1 | 7.87 | 6.84 | 2.04
CC[C@H](C)CNC(=O)c1cncc(-c2cccc(CNCCCc3ccccc3)c2)c1 | 4.76 | 3.06 | 4.25
CCCc1cc(Cc2cnc(N)nc2N)cc(OC)c1OC | 0.14 | 2.78 | 0.24
Cc1ccc(C(c2nnnn2C2CCCC2)N(Cc2ccco2)Cc2ccccc2Cl)cc1 (centres undefined) | 9.7 | 9.7 | 8.53
N=C(N)c1ccc2[nH]c(-c3cc4cc(C(=N)N)ccc4o3)cc2c1 | 2.26 | 2.36 | 1.58
Nc1ncnc2occ(-c3ccc(NC(=O)Nc4cc(C(F)(F)F)ccc4F)cc3)c12 | 0.61 | 2.93 | -2.03
CCOc1cc(C)ccc1C1CCN(CCN2CCC(CNC(=O)c3ccc(-c4ccc(C(F)(F)F)cc4)cc3)CC2)CC1 | 0.7 | 2.7 | 1.5

SMILES | inhibition [1] [%] | inhibition [2] [%] | inhibition [3] [%]
CCCCCC(C)C(C)c1cc(O)c2c(c1)OC(C)(C)C=C2c1cc[n+]([O-])cc1 (centres undefined) | 11 | 10.4 | 9.99
O=S(=O)(Nc1ccc(CCN2CCCCC2CCN2CCCC2)cc1)c1cccc2cccnc12 (centres undefined) | 1.48 | 1.12 | 2.15
N=C1N=C(N)NC2(CCCCC2)N1OCCCOc1cccc2ccccc12 | 54.1 | 60 | 37.9
OC1CCC(Nc2ccc3ncc(-c4ccc5ccccc5c4)n3n2)CC1 (centres undefined) | 1.14 | 3.23 | 3.53
CN1CCN(CC(=O)Nc2ccc(-c3ccc(-c4nc5ccccc5[nH]4)s3)cc2)CC1 | 1.26 | 3.57 | 2.3
CCOC(=O)Cn1ccc2c(NCc3ccccc3)nc(C)nc21 | 0.48 | 1.38 | 2.53
CC(C)c1ccc(CN(C)CCCCNC(=O)c2ccc(NC(=O)c3ccc(Cl)cc3)cc2)cc1 | -0.05 | -0.96 | -1.07
Cc1[nH]c2ccccc2c1C(=O)CSc1nn(-c2ccccc2)c(=S)s1 | 5.67 | 7.39 | 2.44
CCOc1ccccc1CCNCC1CCN(CC2CCCCC2)CC1 | 1.97 | -2.9 | 2.88
COc1ccc2c(=O)c3ccc(OC)cc3[nH]c2c1 | 1.08 | -2.12 | -0.67
CCCN(Cc1ccc(OCC)cc1)Cc1cc(=O)c2cc(Cl)ccc2[nH]1 | 8.02 | 8 | 7.1
O=C(CCOc1ccccc1)NCC1CCCO1 (centres undefined) | 1.87 | -0.04 | 1.06
COc1ccc2nccc(N3CCC(SCCNCc4ccc5c(n4)NC(=O)CO5)C3)c2n1 (centres undefined) | 0.4 | 2.93 | 2.08
O=C(/C=C/c1ccc(Cl)c(Cl)c1)NCCCCCN1CCCC(C(=O)Nc2ccc(Cl)cc2)C1 (centres undefined) | 3.76 | 5.09 | 2.58
O=C(Nc1cccc(-c2cccc(-c3nc4cc(F)ccc4[nH]3)c2)c1)Nc1ccc2c(c1)OCO2 | 1.84 | 4.87 | -1.13
COc1ccc(NC2=C(c3ccccc3)C(=O)c3ccccc32)cn1 | 7.83 | 4.66 | 3.49
